Assay [1] concerns the target Progesterone receptor (Homo sapiens) (UniProt P06401). As to the kind of experiment: qHTS assay to identify small molecule agonists of the progesterone receptor (PR) signaling pathway (AID 1346784; calls by dose curve; also: nearly all actives have a fitted effect of over 30% in size). In short, it runs like this: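 HEK 293T PR-UAS-bla reporter cells, 2% charcoal-stripped FBS; 6 hr settle at 37C/5% CO2, compound (DMSO) 16 hr, LiveBLAzer B/G FRET substrate 2 hr RT, fluorescence intensity read.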

For assay [2] the target is unchanged. The assay can be described thus: qHTS assay to identify small molecule antagonists of the progesterone receptor (PR) signaling pathway (AID 1346795; active = well fitted inhibition curve with a large enough effect in the signal ratio in the repeat runs, not every such curve was filed as active; the % refers to the signal ratio). In short, it runs like this: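 Beta-lactamase reporter, HEK293T PR-UAS-bla line; 2% charcoal-stripped FBS; 6 hr pre-incubation, 37C/5% CO2. Compound + R5020 1 nM final, 16 hr. LiveBLAzer B/G FRET substrate, 2 hr RT; fluorescence intensity read.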
(In qHTS, concentration-response curves come from the screen itself.)

The nature of assay [3]: qHTS assay to identify small molecule antagonists of the progesterone receptor (PR) signaling pathway - cell viability counter screen (AID 1346798). Also: series mostly up to about 92 µM; nearly all actives have a fitted effect of over 50% in size. The essentials:
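Luminescence readout (CellTiter-Glo, 30 min, RT) of viability in PR-UAS-bla HEK293T cells exposed to compound and R5020 agonist for 16 hr at 37C, 5% CO2; run in the same wells as the beta-lactamase reporter read.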

A short description of assay [4]: qHTS assay to identify small molecule agonists of the progesterone receptor (PR) signaling pathway - cell viability counter screen (AID 1346799; calls by dose curve; also: nearly all actives have a fitted effect of over 45% in size). The essentials: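 HEK293T PR-UAS-bla, 3,000 cells/well, 2% charcoal-stripped FBS; 6 h settle, compound 16 h at 37C/5% CO2; LiveBLAzer 2 h RT, then CellTiter-Glo 30 min RT, luminescence read.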
Assay [5] can be described thus: qHTS assay to identify small molecule agonists of the TGF-beta/Smad signaling pathway - cell viability counter screen (AID 1346829). Also: top concentration of the series differs between compounds; nearly all actives have a fitted effect of over 45% in size. In short, it runs like this:
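Compound-treated SBE-bla HEK 293T cells (5 hr, 37 C) were assessed for viability with CellTiter-Glo in parallel with the reporter read.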

Assay [6] is described as follows: qHTS assay to identify small molecule agonists of the TGF-beta/Smad signaling pathway (AID 1346859; active = well fitted activation curve with a large enough effect in the signal ratio in the repeat runs, not every such curve was filed as active; the % refers to the signal ratio; also: series mostly up to about 77 µM). The essentials:
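Read-out: fluorescence at 460 and 530 nm (405 nm excitation) after a 2 hr room-temperature incubation with beta-lactamase FRET substrate. SBE-bla HEK 293T cells had been treated with test compounds for 5 hr at 37 C.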

Assay [7] has as its target Thyrotropin-releasing hormone receptor (Homo sapiens) (UniProt P34981). The assay can be described thus: qHTS assay to identify small molecule antagonists of the thyrotropin-releasing hormone receptor (TRHR) signaling pathway (AID 1346877; active = well fitted inhibition curve with a large enough effect in the repeat runs, not every such curve was filed as active; also: series mostly up to about 51 µM). The essentials: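 HEK293/TRHR cells, 18 h, 37 °C; Ca2+ dye 2 h; cpd 5 min RT; TRH 1 nM final; fluorescence read 3 min, 1 s intervals; 15 concs, triplicate.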

For assay [8] the target is unchanged. The assay can be described thus: qHTS assay to identify small molecule agonists of the thyrotropin-releasing hormone receptor (TRHR) signaling pathway (AID 1346891; calls by dose curve;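 also: HEK293 cells expressing TRHR with calcium dye readout; series mostly up to about 58 µM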). The essentials: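 HEK293/TRHR cells, 1500 per well, 18 h 37 °C; Ca dye 2 h 37 °C; pin-tool compound addition (agonist mode); kinetic fluorescence 3 min, 1 s reads; 15 concentrations, triplicate.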

Assay [9] in a line: Human pregnane X receptor (PXR) small molecule agonists, qHTS cell viability counter screen (AID 1346977). Also: nearly all actives have a fitted effect of over 50% in size. In short, it runs like this: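 Fluorescence read-out (CellTiter-Fluor) of viability in PXR-Luc HepG2 cells, multiplexed with the luciferase agonist read. Compounds in DMSO added after 5hr plating; 24hr total exposure at 37C, 5% CO2.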
The nature of assay [10]: Caspase-3/7 induction in HepG2 cells by small molecules, qHTS assay (AID 1346978). Also: nearly all actives have a fitted effect of over 15% in size. The essentials:
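Wild-type HepG2 cells (2,000/well) were settled 5 h at 37 C, 5% CO2, then exposed to compounds in DMSO for 17 h. Caspase-3/7 activity was read by luminescence 30 min after adding Caspase-Glo 3/7 reagent at room temperature.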

A short description of assay [11]: Caspase-3/7 induction in CHO-K1 cells by small molecules, qHTS assay (AID 1346980). Also: nearly all actives have a fitted effect of over 15% in size. The essentials: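 Wild-type cells were seeded at 1,500 per well and settled 5 hr at 37 C, 5% CO2, then exposed to DMSO-dissolved compounds for 17 hr. Caspase-Glo 3/7 reagent was added, and luminescence was read after 30min at room temperature.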
Assay [12] in a line: Caspase-3/7 induction in HepG2 cells by small molecules, qHTS cell viability counter screen (AID 1346981). Also: series mostly up to about 92 µM; nearly all actives have a fitted effect of over 30% in size. In short, it runs like this: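 Fluorescence read-out of live-cell protease activity (CellTiter-Fluor) after 1 hr with reagent. This was measured in the same wells as the caspase-3/7 luminescence, on HepG2 cells exposed to DMSO-dissolved compounds for 16 hr at 37 C.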
Assay [13] concerns the target Nuclear receptor subfamily 1 group I member 2 (Homo sapiens) (UniProt O75469). The assay can be described thus: Human pregnane X receptor (PXR) small molecule agonists, qHTS assay (AID 1346982). Also: nearly all actives have a fitted effect of over 35% in size. Also: potency is read from the fitted curve at half-maximal effect. The essentials: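 HepG2 PXR-Luc reporter line, 5% charcoal-stripped FBS; 5 hr pre-incubation, compound (DMSO) 24 hr at 37 C/5% CO2; ONE-Glo 30 min RT; luminescence read-out.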

Assay [14] has as its target Acetylcholinesterase (Homo sapiens) (UniProt P22303). The assay can be described thus: Acetylcholinesterase (AChE) small molecule antagonists: colormetric cell-based qHTS assay (AID 1347395; calls by dose curve; also: nearly all actives have a fitted effect of over 30% in size). The essentials:
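SH-SY5Y cells; cpd 30 min 37 C; + DTNB/acetylthiocholine, 90 min 37 C; colorimetric thiocholine read; qHTS.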

Assay [15] shares this target. The assay can be described thus: Acetylcholinesterase (AChE) small molecule antagonists: enzyme-based qHTS assay (AID 1347397; calls by dose curve; also: nearly all actives have a fitted effect of over 55% in size). The conditions noted are these: Potency: AChE enzyme activity inhibition. The essentials:
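Compound or DMSO vehicle was pin-transferred onto recombinant human AChE (50 mU/mL as dispensed) and left 30 min at room temperature. Acetylthiocholine with DTNB then started the reaction, read colorimetrically 10 min later.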

Assay [16] is described as follows: qHTS assay to identify small molecule antagonists of the TGF-beta/Smad signaling pathway - cell viability counter screen (AID 1346824). Also: nearly all actives have a fitted effect of over 50% in size. The essentials:
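SBE-bla HEK 293T cells were plated overnight at 37 C, then given compounds in DMSO plus TGF-beta1 (added as 0.25 ng/mL solution) for 5 hr. After the bla read, CellTiter-Glo was added to the same wells and luminescence read after 30 min at room temperature.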

Assay [17] is described as follows: Caspase-3/7 induction in CHO-K1 cells by small molecules, qHTS cell viability counter screen (AID 1346979). Also: nearly all actives have a fitted effect of over 35% in size. The essentials: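 CHO-K1 wt, 1,500 cells/well; 5hr pre-incubation 37C/5% CO2; compound pin transfer (DMSO); 16hr exposure; CellTiter-Fluor added, 1hr, fluorescence read.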
The target in assay [18] is Nuclear receptor subfamily 1 group I member 2 (Rattus norvegicus) (UniProt Q9R1A7). As to the kind of experiment: Rat pregnane X receptor (rPXR) activation by small molecules, qHTS assay (AID 1346983). Also: nearly all actives have a fitted effect of over 20% in size. The conditions noted are these: rPXR luciferase reporter cells, One-Glo luminescence, 24 h; max activation: stronger effect = higher value. The essentials:
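Cell-based rPXR luciferase reporter assay, 2,000 cells per well, rested 5hr at 37 C before compound addition in DMSO, then 24 hr at 37 C. One-Glo reagent was added and luminescence read after 30 min at room temperature.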

Assay [19] addresses Nuclear receptor subfamily 1 group I member 2 (Homo sapiens) (UniProt O75469). The assay can be described thus: CYP3A4 induction through human pregnane X receptor (PXR) by small molecules, qHTS assay (AID 1346984). Also: nearly all actives have a fitted effect of over 40% in size. The essentials: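 HepG2-derived DPX-2 line carrying PXR plus a CYP3A4-promoter luciferase reporter; cells plated 5 hr, compound-exposed 24 hr at 37C. CYP3A4 activity probed with 3uM (final) Luciferin-IPA for 3hr, then luciferase read after One-Glo.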

The target is the same in assay [20]. As to the kind of experiment: Human pregnane X receptor (PXR) activation by small molecules, qHTS assay (AID 1346985). Also: nearly all actives have a fitted effect of over 40% in size. The essentials:
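DPX-2 cells (HepG2 co-transfected with a PXR response element and a CYP3A4-promoter luciferase construct) were seeded at 2,000 per well, rested 5 hr at 37C, then exposed to DMSO-dissolved compounds for 24 hr. Activation was read as luciferase luminescence.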

SMILES strings stand for the structures. A number with no mark means an inactive call. Records with an inconclusive call do not appear. Activity calls are given as the source filed them. Unless noted, calls follow the shape of the dose curve; as a rule, active = well fitted curve in the direction sought with a large enough effect in the repeat runs; inconclusive = weak or mixed curves; inactive = no such curve, though single readings can be large; an effect the other way counts as inactive or inconclusive.
% is scaled to controls: 0 for no effect and ±100 for the full control effect.

Acetylcholinesterase (Homo sapiens), sequence (P22303 whole entry, looked up): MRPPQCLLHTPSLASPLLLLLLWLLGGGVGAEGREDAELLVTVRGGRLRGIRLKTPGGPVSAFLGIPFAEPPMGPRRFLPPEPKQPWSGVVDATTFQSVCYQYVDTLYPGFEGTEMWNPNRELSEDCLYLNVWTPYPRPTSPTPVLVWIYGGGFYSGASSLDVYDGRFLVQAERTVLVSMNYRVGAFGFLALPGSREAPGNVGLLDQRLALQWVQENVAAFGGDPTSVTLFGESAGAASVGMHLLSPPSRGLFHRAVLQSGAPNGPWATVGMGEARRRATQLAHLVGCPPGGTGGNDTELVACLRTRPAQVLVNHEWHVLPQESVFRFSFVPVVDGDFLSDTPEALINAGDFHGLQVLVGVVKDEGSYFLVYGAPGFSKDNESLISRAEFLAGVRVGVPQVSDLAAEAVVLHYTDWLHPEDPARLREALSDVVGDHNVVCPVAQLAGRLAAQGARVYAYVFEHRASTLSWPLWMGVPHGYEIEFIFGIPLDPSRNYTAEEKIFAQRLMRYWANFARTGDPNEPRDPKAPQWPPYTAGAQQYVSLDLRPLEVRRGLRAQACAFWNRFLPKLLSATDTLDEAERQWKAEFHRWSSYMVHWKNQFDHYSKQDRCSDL
Progesterone receptor (Homo sapiens), sequence (P06401 whole entry, looked up): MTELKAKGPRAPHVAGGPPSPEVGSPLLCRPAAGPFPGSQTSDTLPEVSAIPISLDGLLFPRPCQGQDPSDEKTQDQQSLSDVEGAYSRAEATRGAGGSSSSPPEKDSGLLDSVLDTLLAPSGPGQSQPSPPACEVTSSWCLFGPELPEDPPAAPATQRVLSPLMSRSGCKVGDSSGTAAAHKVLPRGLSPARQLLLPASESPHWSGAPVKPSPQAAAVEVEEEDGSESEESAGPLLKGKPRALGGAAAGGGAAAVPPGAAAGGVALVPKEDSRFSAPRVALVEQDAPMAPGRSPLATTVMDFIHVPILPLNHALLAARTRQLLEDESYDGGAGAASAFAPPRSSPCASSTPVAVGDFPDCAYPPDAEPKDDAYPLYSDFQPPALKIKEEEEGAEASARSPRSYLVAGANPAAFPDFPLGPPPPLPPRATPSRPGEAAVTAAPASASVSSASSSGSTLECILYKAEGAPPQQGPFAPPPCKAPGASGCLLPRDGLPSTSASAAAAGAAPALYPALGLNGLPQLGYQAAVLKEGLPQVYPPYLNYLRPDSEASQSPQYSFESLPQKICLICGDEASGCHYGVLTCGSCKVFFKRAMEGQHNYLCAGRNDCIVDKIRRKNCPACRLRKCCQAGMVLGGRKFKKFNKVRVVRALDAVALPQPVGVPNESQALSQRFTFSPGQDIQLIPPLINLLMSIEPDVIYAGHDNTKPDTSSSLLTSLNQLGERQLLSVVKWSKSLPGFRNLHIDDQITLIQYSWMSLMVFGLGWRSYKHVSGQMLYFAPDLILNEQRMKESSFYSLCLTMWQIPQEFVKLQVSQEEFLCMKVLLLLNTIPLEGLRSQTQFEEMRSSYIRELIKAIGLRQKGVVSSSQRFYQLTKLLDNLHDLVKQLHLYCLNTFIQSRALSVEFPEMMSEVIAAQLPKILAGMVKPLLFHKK
Thyrotropin-releasing hormone receptor (Homo sapiens), sequence (P34981 whole entry, looked up): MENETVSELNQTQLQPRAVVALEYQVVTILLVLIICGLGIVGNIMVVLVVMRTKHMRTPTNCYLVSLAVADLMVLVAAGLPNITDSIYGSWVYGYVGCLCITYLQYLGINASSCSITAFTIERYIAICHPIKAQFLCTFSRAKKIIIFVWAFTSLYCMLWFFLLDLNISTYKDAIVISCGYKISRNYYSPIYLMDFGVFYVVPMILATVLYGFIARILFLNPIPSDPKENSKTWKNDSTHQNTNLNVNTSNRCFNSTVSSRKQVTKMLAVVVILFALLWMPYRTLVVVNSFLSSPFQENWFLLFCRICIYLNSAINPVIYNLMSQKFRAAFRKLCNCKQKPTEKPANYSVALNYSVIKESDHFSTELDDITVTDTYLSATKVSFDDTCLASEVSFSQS
Nuclear receptor subfamily 1 group I member 2 (Homo sapiens), sequence (O75469 whole entry, looked up): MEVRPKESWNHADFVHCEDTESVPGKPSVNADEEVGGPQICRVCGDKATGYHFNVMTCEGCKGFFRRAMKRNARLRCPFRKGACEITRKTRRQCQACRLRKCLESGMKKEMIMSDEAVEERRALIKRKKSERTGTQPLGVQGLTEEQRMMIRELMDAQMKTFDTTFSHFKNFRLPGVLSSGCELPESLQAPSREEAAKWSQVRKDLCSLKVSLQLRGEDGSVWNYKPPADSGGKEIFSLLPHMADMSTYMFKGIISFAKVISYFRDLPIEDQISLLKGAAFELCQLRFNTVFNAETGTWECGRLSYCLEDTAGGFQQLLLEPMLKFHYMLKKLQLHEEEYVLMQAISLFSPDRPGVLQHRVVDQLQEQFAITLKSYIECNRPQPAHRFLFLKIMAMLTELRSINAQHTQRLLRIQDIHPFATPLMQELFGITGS
Nuclear receptor subfamily 1 group I member 2 (Rattus norvegicus), sequence (Q9R1A7 whole entry, looked up): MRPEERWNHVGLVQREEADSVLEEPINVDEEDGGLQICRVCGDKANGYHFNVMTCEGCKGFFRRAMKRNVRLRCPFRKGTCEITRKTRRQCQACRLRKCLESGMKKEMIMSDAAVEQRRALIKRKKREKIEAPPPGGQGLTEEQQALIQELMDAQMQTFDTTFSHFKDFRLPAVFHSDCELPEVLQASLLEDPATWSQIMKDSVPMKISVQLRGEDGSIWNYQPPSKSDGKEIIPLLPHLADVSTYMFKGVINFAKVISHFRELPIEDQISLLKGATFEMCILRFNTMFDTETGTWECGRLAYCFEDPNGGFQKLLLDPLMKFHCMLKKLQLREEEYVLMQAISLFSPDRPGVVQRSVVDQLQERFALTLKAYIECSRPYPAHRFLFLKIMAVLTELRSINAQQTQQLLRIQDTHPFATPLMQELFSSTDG

Take `Fc1cc(Br)ccc1CBr`: the Potency result in [1], in [2], in [3], in [4], in [9] and in assay [10] was “inactive” throughout. For the same compound, the Potency entry in assay [11], in assay [12], in assay [13], in [14] and in assay [15] was “inactive” throughout. In addition, the call in [5], in assay [6], in assay [7] and in [8] was inactive.

With `OC(c1ccccc1)(c1ccccc1)C1CCNCC1`, the Potency entry in [1], in assay [2], in [3], in assay [16], in assay [9] and in assay [10] was “inactive” throughout. The Potency result in [17], in assay [11], in assay [12], in assay [13], in assay [19] and in [20] was “inactive” throughout. For the same compound, the Potency entry in assay [14] and in assay [15] was “inactive” throughout. The outcome in assay [5], in assay [6], in assay [7] and in [8] was inactive. In addition, the max activation in assay [18] is -4.65%.

In the case of `N#Cc1c(Cl)cccc1Cl`, the Potency result in assay [1], in [2], in [3], in [16], in [9] and in [10] was “inactive” throughout. Further, the Potency entry in [17], in assay [11], in assay [12], in assay [13], in [14] and in assay [15] was “inactive” each time. Also, the result in assay [5], in assay [6], in [7] and in assay [8] was inactive.

With `CCOC(=O)C1(c2ccccc2)CCN(CCc2ccc(N)cc2)CC1`, the Potency result in assay [1], in assay [2], in assay [3], in assay [4], in [10] and in [17] was “inactive” each time. In addition, the Potency entry in assay [11], in [12], in assay [14] and in [15] was “inactive” in each case. For the same compound, the call in [5] and in assay [6] was inactive. Besides, in assay [13], the Potency was 3.76 µM (active).

As for `O=[N+]([O-])c1cc(Cl)c(Cl)c(Cl)c1`, the Potency entry in assay [1], in assay [2], in assay [3], in assay [4], in assay [9] and in assay [10] was “inactive” in each case. Moreover, the Potency result in assay [17], in assay [11], in assay [12], in assay [13], in assay [14] and in assay [15] was “inactive” in each case. Moreover, the outcome in assay [5], in assay [6], in assay [7] and in assay [8] was inactive.

Take `COc1ccc(C(=O)N2CCCC2=O)cc1`: the Potency result in [1], in assay [2], in [3], in assay [4], in assay [9] and in assay [10] was “inactive” in each case. Also, the Potency result in assay [17], in assay [11] and in assay [12] was “inactive” in each case. Besides, the compound was classed as inactive in [5], in [6], in [7] and in assay [8].

Consider `[Cl][Sn]([Cl])([Cl])[Cl]`, for which the Potency entry in assay [1], in assay [2], in [3], in [16], in assay [9] and in [10] was “inactive” each time. The Potency entry in [17], in assay [11], in assay [12], in [13], in assay [14] and in [15] was “inactive” each time. Further, the result in assay [5], in [6], in [7] and in assay [8] was inactive.

Consider `Cc1coc2c1CCC(C)C2` (stereo not drawn), for which the Potency entry in assay [1], in assay [2], in [3], in assay [4], in assay [9] and in assay [10] was “inactive” each time. Further, the Potency result in assay [17], in [11], in assay [12], in assay [14] and in assay [15] was “inactive” each time. Also, the compound was called inactive in [5] and in [6]. In addition, in assay [13], the Potency was 17.8 µM (active).

Regarding `O=[N+]([O-])c1cccc(O)c1`, the Potency result in assay [1], in assay [2], in assay [3], in assay [4], in assay [9] and in assay [10] was “inactive” throughout. For the same compound, the Potency result in assay [17], in assay [11], in assay [12], in [14] and in assay [15] was “inactive” in each case. Also, the compound was called inactive in assay [5], in [6], in assay [7] and in assay [8].

As to `CCCSC(=O)N(CCC)CCC`, the Potency entry in assay [1], in [2], in assay [3], in assay [4], in assay [9] and in assay [10] was “inactive” throughout. The Potency result in assay [17], in assay [11], in [12], in assay [13], in assay [14] and in [15] was “inactive” throughout. Moreover, the outcome in assay [5], in [6], in assay [7] and in [8] was inactive.

(Values after PubChem BioAssay (Tox21).)
